The source of these data is PubChem BioAssay AID651815 (National Center for Advancing Translational Sciences (NCATS), 2012).

The structures appear in SMILES notation. Screen size: about 2,100 compounds; about 1,100 (52%) were called active. Another 29% or so got no clear call; they are omitted. Calls follow the shape of the dose curve; as a rule, active = well fitted inhibition curve with a large enough effect; inconclusive = small, poorly fitted or top-dose-only effect; inactive = no such curve, though single readings can be large or run the other way. The set was probably picked from earlier hits. Some of the results follow.
Potency is read from the fitted curve at half-maximal effect.

DNA dC->dU-editing enzyme APOBEC-3F (Homo sapiens), sequence (Q8IUX4 whole entry, looked up): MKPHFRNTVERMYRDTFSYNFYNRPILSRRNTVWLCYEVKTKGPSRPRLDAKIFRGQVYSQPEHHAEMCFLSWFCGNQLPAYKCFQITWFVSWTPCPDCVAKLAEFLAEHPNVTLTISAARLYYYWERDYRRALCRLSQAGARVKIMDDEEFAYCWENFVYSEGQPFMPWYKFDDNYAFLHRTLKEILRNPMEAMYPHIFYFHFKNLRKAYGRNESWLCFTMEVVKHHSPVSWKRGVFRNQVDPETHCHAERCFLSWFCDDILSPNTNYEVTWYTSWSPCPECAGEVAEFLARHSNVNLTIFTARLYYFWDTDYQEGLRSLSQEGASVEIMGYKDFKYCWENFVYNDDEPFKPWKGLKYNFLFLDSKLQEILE

For this experiment, the target named is DNA dC->dU-editing enzyme APOBEC-3F (Homo sapiens) (UniProt Q8IUX4). Put plainly: qHTS for inhibitors of Vif-A3F interactions: Cherry picks counterscreen. Also: nearly all actives have a fitted effect of over 65% in size. The conditions noted are these: HeLa A3F-eYFP/Vif cells, eYFP fluorescence, 24 h; series mostly up to 46.1 µM. In outline:
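Rescue of Vif-driven A3F-eYFP degradation read as cellular eYFP fluorescence after 24 h compound exposure (several concentrations) in stable HeLa cells; MG132 (2 mM stock) as positive control.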
A general note: qHTS replaces the single test concentration by a dilution series.
For `CCc1cccc2cc3c(N)c(C(=O)Nc4ccc(S(=O)(=O)N5CCCC5)cc4)sc3nc12`, the Potency was 6.27 µM (active).

Consider `COC(=O)c1sc(N)c(C(=O)OC)c1COC(=O)c1c(C)noc1C`, for which the Potency is 4.44 µM (active).

On to `O=S(=O)(Nc1ccc(C(O)(C(F)(F)F)C(F)(F)F)cc1)c1ccc(Cl)c2nonc12`, for which the Potency result is “inactive”.

Turning to `CN(/N=C/c1ccc(N(C)C)cc1)C1=NS(=O)(=O)c2ccccc21`, the Potency was 11.2 µM (active).

On to `CC1(C)Cc2nc3sc4c(=O)n(CC(=O)NCc5ccccc5)cnc4c3cc2CO1`, for which the Potency is 2.23 µM (active).

Turning to `Oc1cccc(Nc2nc(O)c(/C=C3\C=Nc4ccccc43)s2)c1`, the Potency is 20.6 µM (active).

For `O=C1/C(=C/c2ccc(N3CCCC3)cc2)NC(=S)N1C1CC1`, the Potency is 14.6 µM (active).

On to `CCN(CC)c1ccc(/C=C/c2ccnc3ccccc23)cc1`, for which the Potency was 23.1 µM (active).

As for `CCc1ccc(C(=O)NC(=S)Nc2ccc(N3CCOCC3)cc2)cc1`, the Potency entry was “inactive”.

As for `N#Cc1c(-c2ccccc2F)cc(C2CC2)nc1SCC(=O)c1cccs1`, the Potency was 14 µM (active).

Turning to `O=C(NCC1CCCO1)c1nn2c(C(F)(F)F)cc(-c3cc(Br)cs3)nc2c1Br` (configuration not stated), the Potency is 11.6 µM (active).

In the case of `CCc1ccc(NC(=O)/C(C#N)=C/c2cc3ccc(C)cc3nc2N2CCOCC2)cc1`, the Potency is 23.1 µM (active).

In the case of `O=C(CCCCl)Oc1ccc2cc(-c3ccc4ccccc4n3)c(=O)oc2c1`, the Potency result is “inactive”.

For the compound `Cc1ccc(C=NNC(=O)c2cc(-c3cccnc3)nc3ccccc23)o1`, the Potency is 8.86 µM (active).

For `CNCC(O)Cn1c2c(c3ccccc31)CCCC2` (configuration not stated), the Potency entry is “inactive”.

In the case of `Nc1c(C(=O)c2ccccc2)sc2snc(SCC(=O)c3ccccc3)c12`, the Potency was 15.8 µM (active).

Take `O=C(N/N=C/c1cccc2ccccc12)c1n[nH]c2c1CCCC2`: the Potency is 1.98 µM (active).

Regarding `CCOCCC(=O)Nc1ccc2c(c1)c(=O)n(C)n2C/C=C/c1ccccc1`, the Potency was 15.8 µM (active).

For `COc1ccc(N/C=C/C(=O)c2cc(OC)c(OC)c(OC)c2)cc1`, the Potency is 0.498 µM (active).

Turning to `O=C(NCc1ccccc1)C1Cc2c(-c3cccc(F)c3)ccnc2O1` (configuration not stated), the Potency was 2.8 µM (active).

Turning to `O=C1OCC2=C1C(c1ccc3c(c1)OCO3)c1cc3c(cc1O2)OCO3` (configuration not stated), the Potency is 1.25 µM (active).

With `CNc1ccc(/C=C/c2ccnc3ccccc23)cc1`, the Potency is 20.6 µM (active).

`COc1ccc(NC2=CC(=O)CC(c3ccccc3)C2)c(OC)c1` (configuration not stated): the Potency was 5.59 µM (active).

As to `ClCC1NCC(c2ccccc2Cl)c2c1[nH]c1ccccc21` (configuration not stated), the Potency result was “inactive”.

For the compound `CNC(=S)N/N=C(\C)c1ccc(Cl)s1`, the Potency entry was “inactive”.

Take `COc1cc2c3nnc(-c4ccccc4)c-3cn(Cc3ccccc3F)c2cc1OC`: the Potency is 3.66 µM (active).

`CC(/C=C/c1ccc(N(C)C)cc1)=N\N=C(/N)SC1CC(=O)N(c2ccc(C(=O)O)cc2)C1=O` (configuration not stated): the Potency result was “inactive”.

As to `COc1cc(C2Oc3ccccc3C=C2[N+](=O)[O-])cc(OC)c1OC` (configuration not stated), the Potency is 15.8 µM (active).

As to `Cn1cc(/C=C2\SC(=S)N(NC(=O)c3cccc(Cl)c3)C2=O)c2ccccc21`, the Potency is 16.4 µM (active).

Turning to `CNc1cncc(-c2cc(C)c(O)c(C)c2)n1`, the Potency was 4.44 µM (active).

`CCN(Cc1ccccc1)c1ccc(/C=C/c2nccc3ccccc23)cc1`: the Potency was 20.6 µM (active).

As to `Cc1cc(NC(=O)Nc2nnc(N(C)Cc3ccccc3)s2)ccc1Br`, the Potency result is “inactive”.

As to `CCCSc1ncc(Cl)c(C(=O)Nc2sc3c(c2C(N)=O)CCCC3)n1`, the Potency is 18.4 µM (active).

For the compound `O=C1NC(c2ccccc2Br)=N/C1=C\c1ccco1`, the Potency result is “inactive”.

With `NC(=O)c1ccc(NC(=O)C#Cc2ccccc2)cc1`, the Potency entry is “inactive”.

With `COc1cc(NC(=O)c2ccco2)c(C(=O)OCC(=O)c2c[nH]c3ccccc23)cc1OC`, the Potency result was “inactive”.

For `CN(C)c1ccc(/C=C/c2ccnc3ccccc23)cc1O`, the Potency was 18.4 µM (active).

Take `CN(C)c1ccc(C2C=C(c3ccccc3)Nc3nnnn32)cc1` (configuration not stated): the Potency was 16.4 µM (active).

Take `CCc1ccc2nc(N(CCCN(C)C)C(=O)c3ccc(S(=O)(=O)N(C)C4CCCCC4)cc3)sc2c1`: the Potency entry is “inactive”.

For the compound `O=C(NCc1ccco1)C1Cc2c(-c3cccc(F)c3)ccnc2O1` (configuration not stated), the Potency was 2.8 µM (active).

Take `Cc1ccccc1NC(=O)c1ccc2c(c1)c(C)c(C)n2Cc1ccccc1`: the Potency is 6.51 µM (active).

As for `COc1cc(/C=N/Nc2cc(C)nc(NS(=O)(=O)c3ccccc3)n2)ccc1O`, the Potency result is “inactive”.

As to `Cc1ccc(O)c(NC(=O)c2cc(-c3ccccc3O)no2)c1`, the Potency was 20.6 µM (active).

In the case of `O=C(c1ccc(CS(=O)c2ccccc2Cl)o1)N1CCN(c2ccccc2F)CC1` (configuration not stated), the Potency was 1.84 µM (active).

Take `COc1cc(/C=C2\C(=N)N3N=C(S(C)(=O)=O)SC3=NC2=O)ccc1OC(=O)c1ccco1`: the Potency result was “inactive”.

As to `C=C(/C=C/c1ccc(N(C)C)cc1)c1nc2ccccc2s1`, the Potency is 18.4 µM (active).

Regarding `N#Cc1c(C(F)(F)F)cc(-c2cccs2)nc1SCC(=O)Nc1cccc(C(F)(F)F)c1`, the Potency is 20.6 µM (active).

With `Cc1cc(/C=C2\SC(=S)N(C)C2=O)c(C)n1-c1ccc(O)cc1`, the Potency was 18.4 µM (active).

With `CSc1cccc(NC(=O)c2cc3c(COC(C)=O)cnc(C)c3oc2=O)c1`, the Potency result was “inactive”.

`Cc1cc(C)cc(NC(=S)NC(=O)C2CC2)c1`: the Potency result is “inactive”.

With `CN(C)c1ccc(/C=C/c2ccnc3ccc(-c4ccccc4)cc23)cc1`, the Potency is 9.2 µM (active).

On to `O=C(CC1CC2CCC1C2)Nc1nc(-c2ccccn2)cs1` (configuration not stated), for which the Potency entry was “inactive”.

With `Cc1cc(/C=C/c2ccnc3ccccc23)ccc1N(C)C`, the Potency was 10.3 µM (active).

On to `N#Cc1cccc(NC(=O)CSc2ccc3c4c(cccc24)C(=O)c2ccccc2-3)c1`, for which the Potency was 11.6 µM (active).

Turning to `CN1CCC(OC(=O)c2cc3cc(Cl)cc(Cl)c3oc2=O)CC1`, the Potency result is “inactive”.

Take `COc1ccc(-n2c(O)c(/C=N/NS(=O)(=O)c3ccc(C)cc3)c3ccccc3c2=O)cc1OC`: the Potency is 18.4 µM (active).

With `CCN(CC)c1ccc(/C=c2/sc3nnc(-c4ccccc4C)n3c2=O)cc1`, the Potency was 16.4 µM (active).

Consider `Cc1ccc(O)c(Nc2c3ccccc3nc3ccccc23)c1`, for which the Potency result is “inactive”.

For the compound `CCCCN1C(=O)/C(=C/C=C2/CC(C)(C)CN2C)SC1=S`, the Potency entry is “inactive”.

Consider `O=c1c2cc3ccccc3n2cnn1Cc1ccccc1F`, for which the Potency was 14 µM (active).

Consider `CCc1ccc(/C=N/NC(=O)c2cc(-c3ccncc3)nc3ccccc23)s1`, for which the Potency was 4.98 µM (active).

Regarding `CO/N=C\CC(=O)Nc1ccc(Cl)c(Cl)c1`, the Potency is 9.94 µM (active).
